Bioassay records as filed in PubChem.
Hits are enriched below; roughly 1.6% of the tested compounds scored in any of these assays.
TNAP act DEA – human TNAP activation, intermediate phosphate acceptor; P05186; purified TNAP, CDP-star luminescence, 100 mM DEA, 30 min; active compounds read high; scale: 0 levamisole-inhibited, 1 vehicle-only enzyme; activation factor at 20 µM; 64,000 tested, under 10 active; AID 813;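 active = activation factor of at least 2 at 20 µM, relative to controls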
PTPN22 inh 2 – inhibitors of human LYP (PTPN22) phosphatase; inhibition, % at 2 µM; actives 0.21% (n = 96,000); recombinant LYP catalytic domain, DiFMUP fluorescence; Q9Y2R2;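 active = inhibition at 2 µM at or above a set limit, the screen mean plus 3 SD, cut at about 24% in these data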;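 also: 0% = DMSO with enzyme and 100% = enzyme fully blocked by orthovanadate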
PLAP act – activates human placental alkaline phosphatase; purified PLAP enzyme, luminescent substrate read-out; active compounds read high; activation fold at 20 µM; actives 1.2% (n = 96,000); AID 696; in the data active = activation fold above about 2
MT1-MMP txn act – activates MT1-MMP transcription; HT1080 MT1-MMP promoter luciferase reporter, luminescence, overnight; active compounds read high; activation factor at 10 µM; actives 0.16% (n = 86,000);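 active = activation factor of at least 2 for MT1-MMP transcription at 10 µM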
LYP act – increases human PTPN22 phosphatase activity; actives 0.11% (n = 96,000); recombinant LYP, DiFMUP fluorescence; 0 = plate median, 100 = signal doubled; activation, % at 2 µM;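 active = activation at 2 µM above a set limit, the mean plus 5 SD, cut at about 37% in these data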
An asterisk follows results filed as active; / = no result given.

SMILES | TNAP act DEA | PTPN22 inh 2 | PLAP act | MT1-MMP txn act | LYP act
Nn1c(SCc2nc3ccccc3[nH]2)nnc1C1CCCCC1 | 1.2 | 1 | 2.1* | 1.2 | -3
CCNC(=S)NNC(=O)c1cccn(Cc2ccc(Cl)cc2Cl)c1=O | / | 60* | 1.7 | / | -59
Nn1c(-c2ccccc2Cl)nnc1-c1ccccc1Cl | / | 8 | / | 2* | -8
Cn1c(CCN2CCCCC2)nc2cc(NC(=O)NC3CCCCC3)ccc21 | 1.1 | / | 1.3 | 1 | /
CCC(Sc1nc2n[nH]c(C)c2c(=N)n1-c1ccc(C)c(Cl)c1)C(=O)N1CCOCC1 (stereo not drawn) | / | / | 1.1 | 1 | /
CCOc1ccccc1NC(=O)NC1(C(=O)N2CCN3CCCC3C2)CCCCC1 (stereo not drawn) | 0.9 | -5 | 2.1* | 1.2 | 2
CCOC(=O)c1ccc(CSc2ncn[nH]2)o1 | 0.8 | -11 | 0.9 | 1.2 | 10
CC(C)(C)c1ccc(-c2cc(C(=O)NNC(=O)Nc3ccccc3)c3ccccc3n2)cc1 | / | -11 | 2.1* | / | 9
CC1=CC(c2ccc(Cl)cc2)n2nc(NC(=O)c3ccccc3)nc2N1 (stereo not drawn) | / | -3 | 2.3* | 1.4 | 5
COC(=O)c1ccc(COC(=O)CCc2nc(-c3ccccc3)c(-c3ccccc3)o2)cc1 | / | 13 | 1.3 | 1.2 | -13
O=S(=O)(Nc1nc(-c2sccc2Cl)cs1)c1cc(Cl)ccc1Cl | / | 26* | 1.3 | / | -24
CCOc1cc(C2c3c(n[nH]c3C)C(=O)N2c2ccc(Br)cc2)ccc1O (stereo not drawn) | 1.1 | -7 | 2.3* | 1.3 | 4
[N-]=[N+]=CC(=O)CC(c1ccccc1)N1C(=O)c2ccccc2C1=O (stereo not drawn) | 0.9 | 3 | 2* | 1.1 | -6
COc1ccc(C2NC(=S)NC3=C2CCc2cc(OC)ccc23)cc1 (stereo not drawn) | / | 15 | 1 | / | -13
CCCCCn1c(CN(C)Cc2ccccc2)nc2c1c(=O)n(C)c(=O)n2C | 0.8 | -13 | 2* | 1.2 | 15
Cc1cc(C)cc(NC(=O)Nc2ccc3c(c2)N(C)C(=O)CS3)c1 | / | 0 | 0.9 | / | -4
O=C(Nc1ccc2c(c1)OCO2)C1CCN(S(=O)(=O)Cc2ccccc2)CC1 | 0.9 | -17 | 0.9 | 1 | 15
Cc1ccc(-c2nn(CC(=O)NCc3cc(-c4nn(C)c(=O)c5ccccc45)ccc3C)c(=O)c3ccccc23)cc1 | / | 25* | 1.8 | 1 | -24
O=C(Nc1ccc2c(c1)OCCO2)C1CCN(S(=O)(=O)c2cccc3nsnc23)CC1 | 1.1 | -5 | 1.1 | 1.1 | 3
CC(=O)N1CC=CC1(C)C(=O)NCC1CC1 (stereo not drawn) | / | / | / | 0.9 | /
Cc1ccc(C(=O)c2cn[nH]c2-c2ccccc2O)cc1 | / | -10 | 2* | 1.1 | 12
Cn1c(=O)cc(SCC(=O)NCCCN2CCN(c3ccc(F)cc3)CC2)c2ccccc21 | 0.9 | -5 | 1.2 | 1.2 | 3
COc1ccc(OC)c(C(=O)CSc2nc3ncccc3[nH]2)c1 | 0.4 | / | 2.8* | 1 | /
CCc1ccc(S(=O)(=O)NCCc2cn3ccsc3n2)s1 | 1.1 | 7 | 2* | / | -7
CCOc1ccc(C2C(C(=O)c3cccs3)=C(O)C(=O)N2CCCn2ccnc2)cc1 (stereo not drawn) | / | 2 | 1.3 | 1.4 | 4
SMILES | TNAP act DEA | PTPN22 inh 2 | PLAP act | MT1-MMP txn act | LYP act
O=C(Nc1nnc(COc2ccc(Cl)cc2)s1)c1ccc([N+](=O)[O-])cc1 | / | 24* | 1.1 | / | -22
COc1ccc(NC(=O)CSc2nc3ncccc3[nH]2)cc1OC | / | -6 | 2* | 1.2 | 9
CCC(=O)NCc1cc(-c2nn(C)c(=O)c3ccccc23)ccc1C | / | 3 | 1 | 1.1 | -1
COc1ccc(C(=O)NCCCn2ccnc2)cc1 | 0.9 | -4 | 1 | 1.1 | 5
COc1ccc(NC(=O)CNS(=O)(=O)c2cccs2)c(OC)c1 | / | 10 | 1.4 | 1.2 | -7
CCOC(=O)c1c(C)n(C)c2ccc(OC)c(NC(=O)CN3CCN(C4CCCCC4)CC3)c12 | / | 4 | 2* | 1.1 | -2
COC(=O)[C@@]1(Cc2ccc(OC)cc2)[C@H]2c3cc(C(=O)N(C)C)n(CCF)c3C[C@H]2CN1C(=O)c1ccccc1 | / | / | / | 1.2 | /
COc1ccc(S(=O)(=O)N(C)CC(=O)N2CCN(Cc3ccccc3)CC2)cc1C | / | 9 | 2* | 1.1 | -8
COc1ccc(CC(=O)N2N=C(C)CC2(O)c2cccnc2)cc1 (stereo not drawn) | / | 3 | 2.1* | / | -4
CCOC(=O)C1=C(C)N(CCCCCC(=O)O)C(=O)NC1c1ccccc1OS(=O)(=O)c1ccccc1[N+](=O)[O-] (stereo not drawn) | / | / | / | 1.3 | /
Cc1ccc(-n2nc3c4c(cccc4c2=O)-c2ccccc2-3)cc1 | / | 32* | 0.8 | / | -28
CC(=O)N1CC=CC1(CC(C)C)C(=O)NCc1ccccn1 (stereo not drawn) | / | / | / | 1 | /
